We go through 25 molecules from PubChem BioAssay (NCATS).

Each structure is given as a SMILES string. Records with an inconclusive call do not appear. Active and inactive are the calls of the source. The call rests on the fitted dose curve; in most records, active means well fitted curve in the direction sought with a large enough effect; inconclusive means small, poorly fitted or top-dose-only effect, or another doubt; inactive means no such curve, though single readings can be large or run the other way.
On the % scale 0 is the no-effect control and ±100 the full control effect; potency means the concentration at half of the fitted maximal effect.

A short description of the assay: qHTS Assay for Identifying Gametocytocidal Compounds (AID 743244).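 On max response: actives lower the fluorescent signal which means gametocytes are killed.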 To be noted: P. falciparum 3D7 stage III-V gametocytes, alamarBlue, 72 h; max response: active compounds read low. In a few lines: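 Stage III–V gametocytes of P. falciparum 3D7 were seeded at 20,000 cells/well onto pre-dispensed compounds. After 72 h, 37 °C, 5% CO2, alamarBlue was added for another 24 h.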
For the molecule `CC(=O)Oc1cc(C)c(OC(C)=O)c2ccccc12`, the Potency was 6.31 µM (active).

As to `CCC(=O)O[C@@H]1CC(=O)O[C@H](C)C/C=C/C=C/[C@H](O)[C@H](C)C[C@H](CC=O)[C@H](O[C@@H]2O[C@H](C)[C@@H](O[C@H]3C[C@@](C)(O)[C@@H](OC(=O)CC)[C@H](C)O3)[C@H](N(C)C)[C@H]2O)[C@H]1OC`, the max response is 4.15% (inactive).

For the molecule `C#C[C@]1(O)CC[C@H]2[C@@H]3CCC4=CCCC[C@@H]4[C@H]3C(=C)C[C@@]21CC`, the max response is -1.95% (inactive).

Turning to `Cc1cc(C(=O)NNCc2ccccc2)no1`, the max response is -1.55% (inactive).

Consider `CC(=O)O[C@]1(C(C)=O)CC[C@H]2[C@@H]3CCC4=CC(=O)CC[C@]4(C)[C@@]3(F)[C@@H](O)C[C@@]21C`, for which the max response was 11% (inactive).

With `Cc1onc(-c2ccccc2)c1C(=O)N[C@@H]1C(=O)N2[C@@H]1SC(C)(C)[C@@H]2C(=O)O`, the max response was -0.392% (inactive).

With `Nc1c(N=Nc2ccc(-c3ccc(N=Nc4cc(S(=O)(=O)O)c5ccccc5c4N)cc3)cc2)cc(S(=O)(=O)O)c2ccccc12`, the max response was 13.5% (inactive).

Take `COC(=O)CCC(=O)CN`: the max response was -0.174% (inactive).

Consider `C/C1=C2N=C(/C=C3N=C(/C(C)=C4\[N-][C@@](C)([C@@H]5N=C1[C@](C)(CCC(=O)NCC(C)OP(=O)(O)O[C@H]1[C@@H](O)[C@@H](n6cnc7cc(C)c(C)cc76)O[C@@H]1CO)[C@H]5CC(N)=O)[C@@](C)(CC(N)=O)[C@@H]4CCC(N)=O)[C@@](C)(CC(N)=O)[C@@H]\3CCC(N)=O)C(C)(C)[C@@H]/2CCC(N)=O.CC(=O)O.[Co]` (stereo not given in full), for which the Potency was 20 µM (active).

Turning to `C[C@@H]1[C@H](O)[C@@H](C)/C=C/C=C\C=C\C=C\C=C\C=C\C=C\[C@H](O[C@@H]2O[C@H](C)[C@@H](O)[C@H](N)[C@@H]2O)C[C@@H]2O[C@](O)(C[C@@H](O)C[C@@H](O)[C@H](O)CC[C@@H](O)C[C@@H](O)CC(=O)O[C@H]1C)C[C@H](O)[C@H]2C(=O)O` (stereo in doubt), the max response is 4.52% (inactive).

Turning to `COc1ccc(CCNC[C@H](O)c2ccc(O)cc2)cc1OC`, the max response is 3.09% (inactive).

On to `CCC1OC(=O)C[C@@H](O)[C@H](C)[C@@H](O[C@@H]2O[C@H](C)C[C@H](N(C)C)[C@H]2O)[C@@H](CC=O)C[C@@H](C)C(=O)/C=C/[C@]2(C)OC2C1C` (stereo not given in full), for which the Potency was 10 µM (active).

As to `C=CC1=C(C)C2=CC3=NC(=C(CC(=O)[O-])C4=NC(=C(C)C4=C([O-])[O-])C=c4[n-]c(c(C)c4CC)=CC1=N2)C(CCC(=O)[O-])C3C.[Cu+2].[Na+].[Na+].[Na+]` (stereo not given), the max response was 14.4% (inactive).

As to `CO[C@@H]1[C@@H](O[C@@H]2O[C@H](C)[C@@H](O[C@H]3C[C@@](C)(O)[C@@H](OC(=O)CC(C)C)[C@H](C)O3)[C@H](N(C)C)[C@H]2O)[C@@H](CC=O)C[C@@H](C)C(=O)/C=C/C2OC2C[C@@H](C)OC(=O)C[C@H]1OC(C)=O` (stereo not given in full), the Potency is 10 µM (active).

As for `O=C(O)c1cc(O)c2c(c1)[O][Bi][O]2`, the max response is 17.6% (inactive).

Take `OCC(S)CS` (stereo not given): the Potency was 3.98 µM (active).

In the case of `OCCO[C@@H]1[C@@H](O)[C@H](O)[C@@H](CO)O[C@@H]1O`, the max response was 18.7% (inactive).

As for `COC(=O)[C@H]1[C@H]2C[C@@H]3c4[nH]c5ccccc5c4CCN3C[C@H]2C[C@@H](OC(=O)c2cc(OC)c(OC)c(OC)c2)[C@@H]1OC`, the Potency was 8.91 µM (active).

Consider `CC(C(=O)O)c1ccc(N2Cc3ccccc3C2=O)cc1` (stereo not given), for which the max response was 8.38% (inactive).

As for `OC[C@H]1O[C@@H](OCCc2ccc(O)cc2)[C@H](O)[C@@H](O)[C@@H]1O`, the max response is 2.01% (inactive).

`CC1(C)O[C@@H]2C[C@H]3[C@@H]4CCC5=CC(=O)C=C[C@]5(C)[C@H]4[C@@H](O)C[C@]3(C)[C@]2(C(=O)CO)O1`: the max response was -15.3% (inactive).

With `CCCCC(=O)N(Cc1ccc(-c2ccccc2-c2nn[nH]n2)cc1)[C@@H](C(=O)O)C(C)C`, the max response is -5.58% (inactive).

For the molecule `CNC(C)[C@@H]1CC[C@@H](N)[C@@H](O[C@H]2[C@H](O)[C@@H](O[C@H]3OC[C@](C)(O)[C@H](NC)[C@H]3O)[C@H](N)C[C@@H]2N)O1` (stereo not given in full), the max response was 5.9% (inactive).

In the case of `CC(NNC(=O)c1ccccc1)c1ccccc1` (stereo not given), the max response was -2.82% (inactive).

In the case of `CCCCC(C)(O)C/C=C/[C@H]1[C@H](O)CC(=O)[C@@H]1CCCCCCC(=O)OC` (stereo not given in full), the max response is -1.16% (inactive).
